nsP2pro inh = CHIKV nsP2 protease inhibition, primary qHTS; FRET peptide cleavage, nsP2pro, fluorescence 1 h; Q8JUX6; Potency, µM (titrated, usually from 24.9 µM), for the others: at the highest dose activity change, negative = inhibition, usual class: inhibitors; AID 1964107; hit rate 1.1% among 31,000; note: nearly all actives have a fitted effect of over 60% in size
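Recombinant nsP2pro (150 nM) was preincubated with compound 15 min at room temperature in 10 mM Tris-HCl pH 8.0, 0.01% Tween 20. Peptide 2 FRET substrate (2.5 uM) was then added and fluorescence read after 1 h. Seven-point series, up to 25 uM.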
nsP2 cell sec = inhibits CHIKV nsP2 protease in cells. shares compounds with nsP2pro inh. cell-based CHIKV nsP2 protease reporter assay. Potency, µM (highest dose often 51.1 µM), without a hit: at the highest dose activity change, negative = inhibition, most hits filed as inhibitors. hit rate 10% among 450; note: nearly all actives have a fitted effect of over 70% in size
Target sequence (Q8JUX6 220-798 limits assumed): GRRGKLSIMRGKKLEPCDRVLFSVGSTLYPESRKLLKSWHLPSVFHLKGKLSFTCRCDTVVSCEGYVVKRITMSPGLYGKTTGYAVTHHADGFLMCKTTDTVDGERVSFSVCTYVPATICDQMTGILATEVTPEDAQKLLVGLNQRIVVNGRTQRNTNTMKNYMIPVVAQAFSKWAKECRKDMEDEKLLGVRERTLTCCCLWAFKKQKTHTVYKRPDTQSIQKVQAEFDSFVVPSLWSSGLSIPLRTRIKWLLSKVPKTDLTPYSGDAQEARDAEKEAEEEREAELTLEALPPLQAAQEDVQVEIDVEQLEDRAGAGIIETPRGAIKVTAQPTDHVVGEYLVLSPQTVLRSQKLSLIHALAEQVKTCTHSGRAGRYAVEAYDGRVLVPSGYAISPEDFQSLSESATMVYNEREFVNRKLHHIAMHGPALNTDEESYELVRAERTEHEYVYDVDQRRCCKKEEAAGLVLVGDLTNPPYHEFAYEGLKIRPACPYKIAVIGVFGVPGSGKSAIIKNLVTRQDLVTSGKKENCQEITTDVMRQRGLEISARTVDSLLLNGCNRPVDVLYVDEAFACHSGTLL
NSP2 full ctr = inhibits full-length CHIKV NSP2 enzyme; hit rate 39% among 410; AID 1964101; shares compounds with nsP2pro inh; Potency, µM (series often up to 50.7 µM), for the others: at the highest dose activity change, negative = inhibition, usual class: inhibitors; Full-length CHIKV NSP2 protease enzymatic counterscreen; note: nearly all actives have a fitted effect of over 65% in size
Furin counterscr = selectivity counter-screen for CHIKV nsP2 protease inhibitors: human furin; shares compounds with nsP2pro inh; Recombinant human furin enzymatic counterscreen, fluorogenic substrate; Potency, µM (series often up to 50.6 µM), for inactives: top-dose activity change, negative = inhibition, hits mostly inhibitors; hit rate 6% among 410
nsP2 NS23 pep = nsP2pro inhibition on native NS2/3 peptide substrate; AID 1964103; Purified CHIKV nsP2 protease, endogenous NS2/3 peptide cleavage; hit rate 34% among 410; Potency, µM (highest dose often 51 µM), for inactives: at the highest dose activity change, negative = inhibition, actives largely listed as inhibitors; shares compounds with nsP2pro inh; note: nearly all actives have a fitted effect of over 55% in size
Papain cs = selectivity counter-screen for CHIKV nsP2 protease inhibitors: papain; hit rate 5% among 410; purified papain protease activity, enzymatic inhibition; AID 1964104; shares compounds with nsP2pro inh; Potency, µM (highest dose often 51 µM), without a hit: at the top dose activity change, negative = inhibition, actives largely listed as inhibitors
nsP2pro conf qHTS = confirmation of CHIKV nsP2 protease inhibitors; shares compounds with nsP2pro inh; CHIKV nsP2 protease enzymatic activity, qHTS; Potency, µM (series often up to 25.5 µM), inactives show top-dose activity change, negative = inhibition, most hits filed as inhibitors; hit rate 43% among 410; note: nearly all actives have a fitted effect of over 75% in size
HCV NS3 4A cs = HCV NS3/4A protease inhibition, counterscreen | shares compounds with nsP2pro inh | HCV NS3/4A protease biochemical counterscreen | Potency, µM (doses to about 50.9 µM), actives largely listed as inhibitors | hit rate 20% among 410 | AID 1964106; note: nearly all actives have a fitted effect of over 55% in size
* marks the source's active call; other numbers are inactive results; i = inactive; ? = inconclusive; ! = not confirmed by another sample; [ ] = remark or other dose. The full list was thinned out, with hits kept by preference. Calls come from the whole dose curve. % is set by controls: 0 for no effect and ±100 for the full control effect; potency is the fitted concentration of half-maximal effect.

SMILES	nsP2pro inh	others
O=C(Nc1ccc(N2CCC(c3ccccc3)C2)c(C(=O)O)c1)c1ccc(Cl)cc1 (stereo unspecified)	3.5µM*	nsP2 cell sec=30%;NSP2 full ctr=3.7µM*;Furin counterscr=?;nsP2 NS23 pep=12µM*;Papain cs=9%;nsP2pro conf qHTS=7.1µM*;HCV NS3 4A cs=3.7µM*
Cc1ccnc(NC(=S)N2CC[C@@H](Nc3cccc(C(F)(F)F)c3)C2)c1	4%
O=C(Nc1ccc(N2CCOCC2)c(Cl)c1)c1ccc(Br)o1	?	nsP2 cell sec=18µM*;NSP2 full ctr=13%;Furin counterscr=-13%;nsP2 NS23 pep=14%;Papain cs=-18%;nsP2pro conf qHTS=9%;HCV NS3 4A cs=i
c1ccc(-n2cc(-c3nnc4n3CCCCC4)c3ccccc32)cc1	i
CN(Cc1ccccc1)C(=O)CC1CCN(C(=O)Cc2ccccc2)C1 (stereo unspecified)	6%
CC(C)(C)OC(=O)N1CCN(c2ccc(NCc3ccc(-c4cc(C(F)(F)F)cc(C(F)(F)F)c4)o3)cc2)CC1	2%
COc1ccc(-c2nc(S(=O)(=O)c3ccc(C)cc3)c(NCc3ccccc3)o2)cc1	4.5µM*	nsP2 cell sec=?;NSP2 full ctr=?;Furin counterscr=-4%;nsP2 NS23 pep=?;Papain cs=13µM*;nsP2pro conf qHTS=8µM*;HCV NS3 4A cs=i
CO[C@H]1C[C@@H]2CC[C@@H](C)[C@@](O)(O2)C(=O)C(=O)N2CCCC[C@H]2C(=O)O[C@H]([C@H](C)C[C@@H]2CC[C@@H](OCCO)[C@H](OC)C2)CC(=O)[C@H](C)/C=C(/C)[C@@H](O)[C@@H](OC)C(=O)[C@H](C)C[C@H](C)\C=C/C=C\C=C/1C	-21%[10 µM]
C#CCOc1ccccc1CN1CCN(c2ncc(F)cn2)CC1	0%
Cc1ccc(OCCn2c(CCNC(=O)c3ccco3)nc3ccccc32)cc1	0%
O=CN1C(=O)CC/C1=C\c1ccc2c(c1)OCO2	-4%
CC(CCc1ccc(O)cc1)NCC(O)c1ccc(O)cc1 (stereo unspecified)	1%
COc1ccc(NC(=O)c2nc(S(=O)(=O)Cc3ccc(C)cc3)ncc2Cl)cc1	-30%
CCC(CC)Nc1ncnc2c1CN(C1CCC1)C(=O)CN2C	-9%[39.2 µM]
C/C(=N\NC(=O)C(NC(=O)c1ccccc1)c1n[nH]c(=O)c2ccccc12)c1cccc(Br)c1 (stereo unspecified)	9.9µM*	nsP2 cell sec=41%;NSP2 full ctr=-2%;Furin counterscr=-8%;nsP2 NS23 pep=-18%;Papain cs=-15%;nsP2pro conf qHTS=-8%;HCV NS3 4A cs=i
Cc1ccc(C2(O)CCN(CCCC(=O)c3ccc(F)cc3)CC2)cc1	-10%
N#Cc1cc(CN2CCCC(C(=O)Nc3cccc(-c4ccc(F)cc4)c3)C2)c[nH]1 (stereo unspecified)	3%
O=C(O)c1ccc(C(=O)O)cc1	-20%
CC#CC(=O)N1CCCC(C(=O)Nc2ccc(-c3cccc(OC)c3)cc2)C1 (stereo unspecified)	i
Cc1c(C(=O)OC[C@H]2CCCO2)[nH]c2c1C(=O)CC(c1ccco1)C2 (stereo partly specified)	-3%
Cc1cc(N[S+](=O)([O-])c2ccc(NC(=O)Cc3cccc(Cl)c3Cl)cc2)no1	3%
CC1=NOC2(CCN(Cc3ccc(Cl)cc3)CC2)C1	i
O=C(Nc1nc(-c2ccccc2)cs1)c1ccncc1NS(=O)(=O)c1ccc(N2CCCC2=O)cc1	i
CC[C@H]1OC(=O)[C@H](C)[C@@H](O[C@H]2C[C@@](C)(OC)[C@@H](O)[C@H](C)O2)[C@H](C)[C@@H](O[C@@H]2O[C@H](C)C[C@H](N(C)C)[C@H]2O)C(C)(O)C[C@@H](C)/C(=N\OCOCCOC)[C@H](C)[C@@H](O)[C@]1(C)O (stereo partly specified)	-4%
O=C(NCCCc1ccccc1)c1nc2sccn2c1-c1cccc(C(F)(F)F)c1	i
SMILES	nsP2pro inh	others
Cc1cccc(C(=O)Nc2ccc(N3CCN(c4ccc(F)cc4)CC3)c(C(=O)O)c2)c1	?	nsP2 cell sec=50%;NSP2 full ctr=7.3µM*;Furin counterscr=-23%;nsP2 NS23 pep=16µM*;Papain cs=-3%;nsP2pro conf qHTS=9µM*;HCV NS3 4A cs=4.1µM*
COc1ccc(NC(=O)CN2C(=O)N/C(=C\c3cccn3-c3ccc(C(=O)NC#N)cc3)C2=O)cc1	i
O=C1Nc2ccccc2/C1=C\c1ccc(O)c(F)c1	i
Cc1cc(C)nc(NC(=S)N2CCN(c3ncccn3)CC2)c1	-1%
COc1ccccc1NC(=O)c1cc(-c2ccc(C)c(C)c2)nc2ccccc12	-4%
COC(=O)c1c(NC(=O)CCCOc2ccccc2C)sc2c1CCC(C)C2 (stereo unspecified)	-18%
O=C(COc1ccccc1)N1C[C@@H]2C[C@H](C1)c1c(NS(=O)(=O)c3ccccc3)ccc(=O)n1C2	?	nsP2 cell sec=4%;NSP2 full ctr=16µM*;Furin counterscr=-4%;nsP2 NS23 pep=?;Papain cs=-3%;nsP2pro conf qHTS=?;HCV NS3 4A cs=?
CC(C)C(=O)NCC1(N(C)C)CCCCC1	13%
O=C(NC1Cc2ccccc2N(C[C@@H](O)CO)C1=O)c1cc2cc(Cl)sc2[nH]1 (stereo partly specified)	-11%
O=C(O)c1cc(Br)c(O)c2ncccc12	i
CC(=O)OC[C@]12C[C@H](O)C(C)=C[C@H]1O[C@@H]1[C@H](O)[C@@H](O)[C@@]2(C)[C@]12CO2	-2%
COCC1CN(Cc2ccc(OC)cc2)CC12CCNCC2 (stereo unspecified)	2%
N#Cc1ccc(N2N=C3c4ccc(C(=O)O)cc4CC[C@@H]3[C@@H]2C2CCCC2)cc1Cl	78%
CC(C)(C)OC(=O)N1CCN(c2ccc(NCc3coc(-c4ccc(C#N)cc4)c3)cc2)CC1	10µM*	nsP2 cell sec=?;NSP2 full ctr=-27%;Furin counterscr=-4%;nsP2 NS23 pep=-12%;Papain cs=-9%;nsP2pro conf qHTS=9%;HCV NS3 4A cs=?
O=C(Nc1ccc(-n2cncn2)c(C(F)(F)F)c1)Nc1nnc(-c2ccncc2)s1	-1%
Cc1cc(Nc2nn(-c3ccccc3)c(=O)c3ccccc23)n[nH]1	29%
Cc1c(Cl)cccc1NC(=O)c1cc2sccc2n1Cc1ccc(F)cc1	7.9µM*	nsP2 cell sec=?;NSP2 full ctr=5.8µM*;Furin counterscr=-18%;nsP2 NS23 pep=16µM*;Papain cs=-8%;nsP2pro conf qHTS=8µM*;HCV NS3 4A cs=8.2µM*
COC(=O)c1c(NC(=O)CCCOc2ccc(C)cc2)sc2c1CCCC2	-34%

Source: PubChem BioAssay
